The experiment is described as follows: NCI Yeast Anticancer Drug Screen. Data for the rad50 strain (AID 155).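 Note: 0% = growth of vehicle-only cultures of the same strain.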 As to conditions: S. cerevisiae rad50 strain growth inhibition, active compounds read high. As to the method: Growth inhibition of yeast strains with defined genetic alterations is measured as a screen for potential anti-cancer activity. Selected strains with alterations in DNA damage repair or cell cycle control were exposed to compounds and growth inhibition was measured relative to vehicle treated controls. The strain used in this assay is rad50

[1] abbreviates: at 5.0 µM (retest, dose inferred, filed as 0.5).
Setting [2] is: at 50.0 µM (retest, dose inferred, filed as 5.0).

The structures appear in SMILES notation. About 79,000 compounds went through this panel and 15% of them were active in at least one assay; those are over-represented in the sample as a whole. Values without a mark were called inactive. The source made the active and inactive calls. Cut-off read from the data, not from the text of the source: active = growth inhibition above about 70%; inactive = the rest.

Regarding `CN(C)CCNC(=O)c1cccc2nc3c(ccc4ccccc43)nc12`, the growth inhibition is 3% (at 1.2 µM); 26% (at 3.7 µM); 13% under setting [1]; 67% (at 11.0 µM); 91% (active) (at 33.0 µM); 94% (active) under setting [2]. Also, the growth inhibition is 90% (active) (at 50.0 µM) and 98% (active) (at 100.0 µM).

Turning to `CN(C)N1C(=O)SCC(c2ccccc2)(c2ccccc2)C1=O`, the growth inhibition was 4% (at 1.2 µM); 7% (at 3.7 µM); -10% under setting [1]; 8% (at 11.0 µM); 30% (at 33.0 µM); 61% under setting [2]. Also, the growth inhibition reads like this: (at 50.0 µM) 64.8%; (at 100.0 µM) 50%.

Turning to `Cc1ccc2nc(N/N=C/c3ccc(C)s3)cc(C)c2c1`, the growth inhibition is, setting by setting: (at 1.2 µM) -2%; (at 3.7 µM) -22%; under setting [1], 22%; (at 11.0 µM) -1%; (at 33.0 µM) 99% (active); under setting [2], 98% (active). Besides, the growth inhibition is 89.7% (active) (at 50.0 µM) and 93% (active) (at 100.0 µM).

As to `c1ccc2cc(OCC3CO3)c(OCC3CO3)cc2c1` (stereo not given), the growth inhibition was -26% (at 1.2 µM); -21% (at 3.7 µM); 56% under setting [1]; 3% (at 11.0 µM); 59% (at 33.0 µM); 91% (active) under setting [2]. Besides, the growth inhibition is 57.1% (at 50.0 µM) and 83% (active) (at 100.0 µM).

Consider `O=C(CSS(=O)(=O)O)c1ccccc1`, for which the growth inhibition is -1% (at 1.2 µM); -1% (at 3.7 µM); 6% under setting [1]; 2% (at 11.0 µM); 2% (at 33.0 µM); 54% under setting [2]. Further, the growth inhibition runs as follows: (at 50.0 µM) 10.8%; (at 100.0 µM) 16%.

Source of the values: PubChem BioAssay (NCI).
